# Unmarked numbers belong to inactive results. Results filed as inconclusive are left out. Active and inactive are the calls of the source. Unless noted, the call rests on the fitted dose curve; in most records, active means well fitted curve in the direction sought with a large enough effect in the repeat runs; inconclusive means weak or mixed curves; inactive means no such curve, though single readings can be large; an effect the other way counts as inactive or inconclusive.
# Tested on: not listed separately
# Test: qHTS assay to identify small molecule antagonists of the androgen receptor (AR) signaling pathway - cell viability counter screen (AID 743033; further: nearly all actives have a fitted effect of over 45% in size; further: potency means the concentration at half of the fitted maximal effect)
# Details: AR-bla HEK293 viability, CellTiter-Glo luminescence, 16 h; series mostly up to 58.5 µM; activity change, negative = cytotoxicity: at the top concentration
# On the % scale 0 is the no-effect control and ±100 the full control effect.
SMILES,"activity change, negative = cytotoxicity",Potency
Cc1ccccc1N=Nc1ccc(N=Nc2c(O)ccc3ccccc23)c(C)c1,10.9%,
C=C(C)C(=O)OCCOc1ccccc1,-9.18%,
c1ccc(-c2nc[nH]c2-c2ccccc2)cc1,-24.4%,
CCC(=O)OC(C)(C)C1CC=C(C)CC1 (stereo not drawn),-11.5%,
CC(C)CCCCCCOC(=O)c1ccc(C(=O)OCCCCCCC(C)C)c(C(=O)OCCCCCCC(C)C)c1,1.1%,
O=C(O)Cc1cc(I)c(Oc2ccc(O)c(I)c2)c(I)c1,,inactive
CCN(CC)C(C)CN1c2ccccc2Sc2ccccc21 (stereo not drawn),2.85% [at 27 µM],
CC[C@]12CCCN3CCc4c(n(c5ccccc45)C(=O)C1)[C@@H]32,-24.3% [at 27 µM],
CN(C)CC[C@@H](c1ccc(Br)cc1)c1ccccn1,-0.985%,
O=C(c1ccccc1)c1ccc2n1CCC2C(=O)O (stereo not drawn),,inactive
CCCCCOC(=O)c1ccc(O)cc1,-20.9% [at 78.9 µM],
Oc1ccc(O)c2c(O)cccc12,-8.29%,
COc1ccc([C@@H]2Sc3ccccc3N(CCN(C)C)C(=O)[C@@H]2OC(C)=O)cc1,17.3%,
CCCCCOC(=O)COc1cc(N2C(=O)C3=C(CCCC3)C2=O)c(F)cc1Cl,-3.42%,
CC(C)(C)c1ccc(S)cc1,8.73%,
COc1ccc(C(C)=O)cc1,-0.754% [at 78.9 µM],
CCOc1ccc(NC(=O)CC(C)=O)cc1,6.79%,

SMILES,"activity change, negative = cytotoxicity",Potency
O=C(c1ccc(O)cc1)c1ccc(O)cc1,1.77%,
C[Si](C)O[Si](C)(C)O[Si](C)(C)O[Si](C)C,0.674%,
Oc1ccc(Sc2ccc(O)cc2)cc1,-12.6%,
CCCCOc1ccc(CC(=O)NO)cc1,10.6% [at 27 µM],
CCCCOC(O)CC (stereo not drawn),1.79%,
O=C(CCN1CCN2CCCC2C1)N1c2ccccc2Sc2ccc(Cl)cc21 (stereo not drawn),-8.12%,
O=C1CCCCCO1,-1.57% [at 78.9 µM],
C=CC[N+]1([C@H]2C[C@H]3[C@@H]4CC[C@H]5C[C@H](OC(C)=O)[C@@H](N6CCCCC6)C[C@]5(C)[C@H]4CC[C@]3(C)[C@H]2OC(=O)CC)CCCCC1,0.447%,
Cc1ncsc1CCO,2.24%,
CN1CCC(=C2c3ccccc3C=Cc3ccccc32)CC1,19.8%,
C[C@@H](C1=C(CCN(C)C)Cc2ccccc21)c1ccccn1,-3.93%,
O=C1[C@H](CC[C@H](O)c2ccc(F)cc2)[C@@H](c2ccc(O)cc2)N1c1ccc(F)cc1,14.5%,
C=CC(=O)OCC(C)OCC(C)OCC(C)OC(=O)C=C (stereo not drawn),,54.9 µM (active)
CN(C(=O)CCCOc1ccc2[nH]c(=O)ccc2c1)C1CCCCC1,-2.32%,
c1ccc(CNCc2ccccc2)cc1,6.45%,
C=CC(C)(CCC=C(C)C)OC(=O)c1ccccc1 (stereo not drawn),5.07%,
CC(C)(C)C(=O)OCOP(=O)(COCCn1cnc2c(N)ncnc21)OCOC(=O)C(C)(C)C,14.4%,

# Biological target: Androgen receptor (Homo sapiens) (UniProt P10275)
# Test: qHTS assay to identify small molecule antagonists of the androgen receptor (AR) signaling pathway (AID 743035; active means well fitted inhibition curve with a large enough effect in the signal ratio in the repeat runs, not every such curve was filed as active; the % refers to the signal ratio; further: potency means the concentration at half of the fitted maximal effect)
# Details: HEK293 AR-UAS-bla, R1881-stimulated, beta-lactamase FRET, 16 h; series mostly up to 58.5 µM; activity change, negative = inhibition: at the top concentration
# Method in brief: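 In this cell-based reporter screen, compounds were tested in concentration series against R1881-activated HEK293 cells expressing beta-lactamase under UAS control; after 16 h at 37C, FRET substrate was added and fluorescence read 2 h later.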
# Androgen receptor (Homo sapiens), sequence (P10275 whole entry, looked up): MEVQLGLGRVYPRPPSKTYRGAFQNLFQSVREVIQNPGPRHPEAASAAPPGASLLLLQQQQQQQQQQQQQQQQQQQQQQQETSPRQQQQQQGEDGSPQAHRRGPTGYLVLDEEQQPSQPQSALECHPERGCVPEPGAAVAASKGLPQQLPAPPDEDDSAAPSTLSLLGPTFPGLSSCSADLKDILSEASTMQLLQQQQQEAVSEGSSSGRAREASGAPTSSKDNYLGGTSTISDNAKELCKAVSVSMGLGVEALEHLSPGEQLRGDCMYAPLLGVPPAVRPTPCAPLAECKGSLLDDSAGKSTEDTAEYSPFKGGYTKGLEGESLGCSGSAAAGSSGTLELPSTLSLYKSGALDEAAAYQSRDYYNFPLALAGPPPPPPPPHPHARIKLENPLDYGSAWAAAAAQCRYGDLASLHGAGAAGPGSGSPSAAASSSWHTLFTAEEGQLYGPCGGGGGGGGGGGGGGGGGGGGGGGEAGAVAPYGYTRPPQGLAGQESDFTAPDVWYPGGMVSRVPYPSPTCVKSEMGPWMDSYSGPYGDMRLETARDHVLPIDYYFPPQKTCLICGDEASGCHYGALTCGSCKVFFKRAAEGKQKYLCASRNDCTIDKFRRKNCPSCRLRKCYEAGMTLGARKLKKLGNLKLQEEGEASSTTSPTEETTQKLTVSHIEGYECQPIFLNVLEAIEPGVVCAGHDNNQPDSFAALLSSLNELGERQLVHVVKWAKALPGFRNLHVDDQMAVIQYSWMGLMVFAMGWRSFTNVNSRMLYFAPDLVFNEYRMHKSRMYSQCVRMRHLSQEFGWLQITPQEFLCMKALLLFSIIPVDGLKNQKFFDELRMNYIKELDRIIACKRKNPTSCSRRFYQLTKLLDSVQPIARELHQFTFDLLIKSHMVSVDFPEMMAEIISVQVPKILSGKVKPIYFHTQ
SMILES,Potency,"activity change, negative = inhibition"
CC[C@]12CCCN3CCc4c(n(c5ccccc45)C(=O)C1)[C@@H]32,9.1 µM (active),
COc1ccc(C(C)=O)cc1,,9.19% [at 78.9 µM]
CC(C)CCCC(C)CCO (stereo not drawn),,-1.42%

# Biological target: Androgen receptor (Homo sapiens) (UniProt P10275)
# Test: qHTS assay to identify small molecule agonists of the androgen receptor (AR) signaling pathway (AID 743036; active means well fitted activation curve with a large enough effect in the signal ratio in the repeat runs, with a control signal flat, not every such curve was filed as active; the % refers to the signal ratio)
# Details: HEK293 AR-UAS-bla GripTite, beta-lactamase FRET ratio, 16 h; series mostly up to 62.4 µM; activation: at the top concentration
# Method in brief: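 Beta-lactamase under UAS control, stably integrated in HEK293 GripTite cells, reports receptor activation. After 16 h compound treatment, cells received FRET substrate for 2 h at room temperature before fluorescence reading.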
row,SMILES,activation
1,C=C(C)C(=O)OCCOc1ccccc1,-6.67%
2,COc1ccc(C(C)=O)cc1,2.58% [at 79.1 µM]
3,CCCCOC(O)CC (stereo not drawn),3.77%
4,O=C(CCN1CCN2CCCC2C1)N1c2ccccc2Sc2ccc(Cl)cc21 (stereo not drawn),-5.08%
5,CC(C)CCCC(C)CCO (stereo not drawn),-4.43%

# Biological target: Androgen receptor (Homo sapiens) (UniProt P10275)
# Test: qHTS assay to identify small molecule agonists of the androgen receptor (AR) signaling pathway using the MDA cell line (AID 743040; further: nearly all actives have a fitted effect of over 20% in size)
# Details: MDA-kb2 AR-luc cells, MMTV luciferase, 16 h; series mostly up to 70.3 µM; activity change: at the top concentration
# Method in brief: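 Cell-based luciferase reporter: MDA-kb2, MMTV promoter (AR + GR response elements). 16 h compound exposure at 37C; ONE-Glo, 30 min RT, luminescence.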
row,SMILES,activity change
1,C=C(C)C(=O)OCCOc1ccccc1,-0.99%
2,CC[C@]12CCCN3CCc4c(n(c5ccccc45)C(=O)C1)[C@@H]32,"-2.59% [at 32.5 µM, active compounds read high]"
3,COc1ccc(C(C)=O)cc1,"-0.885% [at 95 µM, active compounds read high]"
4,O=C(c1ccc(O)cc1)c1ccc(O)cc1,-3.34%
5,CCCCOC(O)CC (stereo not drawn),0.798%
6,O=C(CCN1CCN2CCCC2C1)N1c2ccccc2Sc2ccc(Cl)cc21 (stereo not drawn),-7.77%
7,CC(C)CCCC(C)CCO (stereo not drawn),0.0129%

# Tested on: not listed separately
# Test: qHTS assay to identify small molecule antagonists of the androgen receptor (AR) signaling pathway using the MDA cell line - cell viability counter screen (AID 743041; further: nearly all actives have a fitted effect of over 45% in size)
# Details: MDA-kb2 viability, CellTiter-Fluor, 16 h, cells co-treated with R1881 androgen agonist; series mostly up to 70.3 µM; viability change, negative = cytotoxic: at the top concentration
# Method in brief: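 In this qHTS counter assay, fluorescence intensity after CellTiter-Fluor addition indicated viability of MDA-kb2 AR-luc cells given compounds and R1881 for 16 h at 37C.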
SMILES,"viability change, negative = cytotoxic",Potency
Cc1ccccc1N=Nc1ccc(N=Nc2c(O)ccc3ccccc23)c(C)c1,-0.379%,
C=C(C)C(=O)OCCOc1ccccc1,4.23%,
c1ccc(-c2nc[nH]c2-c2ccccc2)cc1,1.96%,
CCC(=O)OC(C)(C)C1CC=C(C)CC1 (stereo not drawn),-0.421%,
O=C(O)Cc1cc(I)c(Oc2ccc(O)c(I)c2)c(I)c1,,inactive
CCN(CC)C(C)CN1c2ccccc2Sc2ccccc21 (stereo not drawn),2.18% [at 32.5 µM],
CC[C@]12CCCN3CCc4c(n(c5ccccc45)C(=O)C1)[C@@H]32,-5.75% [at 32.5 µM],
CN(C)CC[C@@H](c1ccc(Br)cc1)c1ccccn1,-6.58%,
O=C(c1ccccc1)c1ccc2n1CCC2C(=O)O (stereo not drawn),,inactive
COc1ccc([C@@H]2Sc3ccccc3N(CCN(C)C)C(=O)[C@@H]2OC(C)=O)cc1,2.44%,
CCCCCOC(=O)COc1cc(N2C(=O)C3=C(CCCC3)C2=O)c(F)cc1Cl,-1.78%,
CC(C)(C)c1ccc(S)cc1,11.3%,
COc1ccc(C(C)=O)cc1,7.62% [at 95 µM],
CCOc1ccc(NC(=O)CC(C)=O)cc1,9.06%,
O=C(c1ccc(O)cc1)c1ccc(O)cc1,7.09%,
N#Cc1cc2ccccc2c2ccccc12,-0.346% [at 95 µM],
C[Si](C)O[Si](C)(C)O[Si](C)(C)O[Si](C)C,5.57%,
Oc1ccc(Sc2ccc(O)cc2)cc1,-3.25%,
CCCCOc1ccc(CC(=O)NO)cc1,1.21% [at 32.5 µM],
CCCCOC(O)CC (stereo not drawn),2.8%,
O=C(CCN1CCN2CCCC2C1)N1c2ccccc2Sc2ccc(Cl)cc21 (stereo not drawn),-18.1%,
O=C1CCCCCO1,2.34% [at 95 µM],
CC(C)CCCC(C)CCO (stereo not drawn),-2.52%,
C=CC[N+]1([C@H]2C[C@H]3[C@@H]4CC[C@H]5C[C@H](OC(C)=O)[C@@H](N6CCCCC6)C[C@]5(C)[C@H]4CC[C@]3(C)[C@H]2OC(=O)CC)CCCCC1,0.197%,
C[C@@H](C1=C(CCN(C)C)Cc2ccccc21)c1ccccn1,-3.55%,
O=C1[C@H](CC[C@H](O)c2ccc(F)cc2)[C@@H](c2ccc(O)cc2)N1c1ccc(F)cc1,-7.35%,
C=CC(=O)OCC(C)OCC(C)OCC(C)OC(=O)C=C (stereo not drawn),-16.7%,
CN(C(=O)CCCOc1ccc2[nH]c(=O)ccc2c1)C1CCCCC1,2.33%,
CC(C)(C)C(=O)OCOP(=O)(COCCn1cnc2c(N)ncnc21)OCOC(=O)C(C)(C)C,-3.73%,

# From PubChem BioAssay (Tox21)
